Assay results reported in PubChem BioAssay (NCI).
This is part of a sample that, as a whole, favours compounds with a hit. Of some 83,000 tested, about 20% had one in any assay.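 Results are percent growth after 48 hours of single-concentration exposure. 100 means growth as in untreated cells, lower positive values show inhibition; negative values down to -100 show cell death.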 Unmarked numbers belong to inactive results. Calls of active or inactive are those of the source. How the source made its calls: active means growth percent below 10; inactive means the rest.

Experiments:
Experiment in all cases: NCI-60 one-dose screen, 48 h (100 = growth as untreated, 0 = no growth, -100 = all killed)
SR leukemia = settings: 10 µM unless noted
RPMI-8226 leukemia = settings: 10 µM
OVCAR-8 ovarian = settings: 10 µM unless noted
OVCAR-5 ovarian = settings: 10 µM unless noted
SK-OV-3 ovarian = settings: 10 µM
OVCAR-3 ovarian = settings: 10 µM unless noted
HS 578T breast = settings: 10 µM unless noted
NCI/ADR-RES ovarian = settings: 10 µM unless noted
T-47D breast = settings: 10 µM
BT-549 breast = settings: 10 µM unless noted
MDA-MB-435 melanoma = settings: 10 µM unless noted
SW-620 colon = settings: 10 µM unless noted
HCT-116 colon = settings: 10 µM unless noted
HCC-2998 colon = settings: 10 µM unless noted
KM12 colon = settings: 10 µM unless noted
IGROV1 ovarian = settings: 10 µM unless noted
MCF7 breast = settings: 10 µM unless noted

Row | Structure (SMILES) | growth (SR leukemia) | growth (RPMI-8226 leukemia) | growth (OVCAR-8 ovarian) | growth (OVCAR-5 ovarian) | growth (SK-OV-3 ovarian) [%] | growth (OVCAR-3 ovarian) | growth (HS 578T breast) | growth (NCI/ADR-RES ovarian) | growth (T-47D breast) | growth (BT-549 breast) | growth (MDA-MB-435 melanoma) | growth (SW-620 colon) | growth (HCT-116 colon) | growth (HCC-2998 colon) | growth (KM12 colon) | growth (IGROV1 ovarian) | growth (MCF7 breast)
1 | O=C(NCc1ccco1)C1CCN(S(=O)(=O)c2ccc(Cl)cc2)CC1 | 19.5% | -24.6% (active) | 80.4% | 103% | 94.5 | -64.7% (active) | 68.9% | 66.6% | 78% | 84.4% | -9% (active) | 38.5% | 70.4% | 80.3% | 37.6% | – | –
2 | CCOC(=O)c1c(Cl)c2c(n1Cc1ccc(OC)cc1)-c1oncc1CCC2 | 23.7% | 52.4% | 81.5% | 90.1% | 105 | 102% | 67.4% | 80.6% | 83.6% | 70.4% | 101% | 71.1% | 62.3% | 66.9% | 96.8% | 84.4% | 82.3%
3 | Brc1ccc(SCN(CSc2ccc(Br)cc2)Cc2ccccc2)cc1 | 34.6% | 36.3% | 74.4% | 90.1% | 93.9 | 91.6% | 88.1% | 73.4% | 84.7% | -15.2% (active) | 75.8% | 102% | 57.8% | 113% | 43.2% | 35.6% | 66.2%
4 | CCOC(=O)c1c(-c2cc(OC)c(OC)c(OC)c2)csc1N | 27.2% | 90.3% | 106% | 101% | 90.9 | 96.4% | 104% | – | 94% | 117% | -1.03% (active) | 76.6% | 90.4% | – | 64.2% | 84.3% | 78.1%
5 | O=C(CCc1nnc2sc(/C=C\c3ccccc3)nn12)c1nc2ccccc2[nH]1 | 63.5% | 72% | 92.7% | 116% | 97.2 | 115% | 83.1% | 89.5% | 61.1% | 93.1% | 83.8% | 118% | 59.7% | 95.8% | 92.5% | 96% | 77.3%
6 | C[C@H]1C(=O)C23CCC1C[C@@]21O[C@@H]2C(C)(C)C=CC(=O)C23COC1=O | 102% | 93.5% | 101% | 109% | 102 | 126% | 109% | 106% | 98.4% | 106% | 107% | 108% | 96.5% | 104% | 113% | 110% | 99.5%
7 | Cc1oc2c(c1C(=O)N1CC[C@@H](N)C1)C(=O)c1c(c(O)c3ccccc3c1O)C2=O | 1.4% (active) | 12.4% | 12.9% | 85.3% | 35.3 | 3.52% (active) | 34.3% | 8.79% (active) | 61.8% | 79% | 40.3% | 3.53% (active) | 5.14% (active) | 12.3% | 15.7% | – | -1.04% (active)
8 | COC(=O)c1c2c(c(C)[n+]([O-])c1C)C(=O)C=C(NCc1ccc(F)cc1)C2=O | 2.14% (active) | -20.9% (active) | 2.54% (active) | -68.8% (active) | – | -35.9% (active) | -16.6% (active) | -16.7% (active) | -41.1% (active) | -91.3% (active) | -93.1% (active) | -9.71% (active) | 0.358% (active) | -40.2% (active) | 1.23% (active) | -59.4% (active) | -60.6% (active)
9 | O=c1oc2ccccc2cc1-c1csc(N/N=C/c2cc3ccccc3nc2Cl)n1 | 129% | 108% | 103% | 98.6% | – | 108% | 107% | 99.7% | 90.8% | 105% | 95.7% | 106% | 105% | 102% | 100% | 93.3% | 90.7%
